This is an account of results in PubChem BioAssay (NCATS).

Experiment [1] is described as follows: Confirmation and Secondary Assay for Modulators of Hemoglobin Beta Chain Splicing at IVS2 705 locus (AID 930).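 Also: HeLa cells stably expressing the EGFP-705 splicing reporter; GFP fluorescence per well restored by corrected splicing of the IVS2-705 intron in EGFP; series mostly up to about 46 µM.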 In a few lines:
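Splice-correction reporter: EGFP cDNA split by beta-globin intron 2 bearing the 705 mutation, stably in HeLa. Compound incubation 2 days, 37C; fluorescent objects 5-250 µm summed per well.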

Experiment [2] can be described thus: MultiTox-Fluor Cytotoxicity Assay - LYMP1-001 - Dead Cells (AID 946). In a few lines:
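Seed 2500 LYMP1-001 cells/well, incubate 5 hr at 37 C; add compound, 16 hr at 37 C; add MultiTox-Fluor reagent, 60 min RT; read dead-cell fluorescence Ex/Em=485/520. Normalize to DMSO and 15 uM tetraoctylammonium bromide.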

Experiment [3] can be described thus: MultiTox-Fluor Cytotoxicity Assay - LYMP1-001 - Live Cells (AID 947).
Experiment [4] in a line: Cell Viability - LYMP1-002 - Assay at 16 hr (AID 948). In a few lines:
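Seed 2500 LYMP1-002 cells per well in complete medium and hold 5 hr at 37 C. Add compound across a concentration series and incubate 16 hr at 37 C. Add CellTiter-Glo, wait 30 min at room temperature, read luminescence.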

The nature of experiment [5]: MultiTox-Fluor Cytotoxicity Assay - LYMP1-002 - Live Cells (AID 955). In a few lines: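 Human lymphoblastoid LYMP1-002 cells, 2500/well in complete medium, rested 5 hr at 37 C, then exposed to compounds for 16 hr at 37 C. Live-cell protease cleavage of GF-AFC read by fluorescence (Ex/Em 405/510) after 60 min at room temperature; AC50 from Hill fits.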
Experiment [6] is described as follows: MultiTox-Fluor Cytotoxicity Assay - LYMP1-002 - Dead Cells (AID 960). Also: nearly all actives have a fitted effect of over 60% in size. In a few lines:
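Human lymphoblastoid cells (LYMP1-002), 2500/well in complete medium, were exposed to compounds for 16 hr at 37 C. Dead-cell protease activity was read as bis-AAF-R110 fluorescence (Ex/Em 485/520), normalized to DMSO and 15 uM tetraoctylammonium bromide; AC50 from Hill fits.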

Experiment [7] is described as follows: MultiTox-Fluor Cytotoxicity Assay - LYMP1-003 - Dead Cells (AID 961). Also: nearly all actives have a fitted effect of over 70% in size. In a few lines: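 LYMP1-003 lymphoblastoid, 2500 cells/well, 5 hr settle then 16 hr cpd at 37 C; MultiTox-Fluor reagent 60 min RT; Ex/Em 485/520 dead-cell signal; norm. DMSO = 0%, 15 uM tetraoctylammonium bromide = 100%; Hill AC50.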
Experiment [8] can be described thus: MultiTox-Fluor Cytotoxicity Assay - LYMP1-003 - Live Cells (AID 962).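 Also: cytotoxic hits lower the live-cell protease signal.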 An excerpt:
NIH Chemical Genomics Center [NCGC]
NIH Molecular Libraries Screening Centers Network [MLSCN]
National Institutes of Environmental Health Sciences [NIEHS]
National Toxicology Program [NTP]
We have developed a 1536-well cell-based assay for quantitative high throughput screening (qHTS) against a number of cell lines to determine in vitro cytotoxicity of small molecules. This particular assay uses a human lymphoblastoid cell line (LYMP1-003) purchased from Coriell Institute.
NCGC Assay Protocol Summary:
The MultiTox-Fluor Cytotoxicity Assay (Promega) is a homogeneous method to simultaneously measure the relative number of live and dead cells in culture by detecting changes in cell membrane integrity. There are two fluorogenic peptide substrates in the assay reagent. Viable cells are determined when the cell-permeant substrate (GF-AFC) enters the cell and is cleaved by protease from live cells resulting in liberated fluorophore. […] The dead cells are determined by using fluorogenic cell-impermeant peptide substrate (bis-AAF-R110) which cleaved by dead cell proteases leaking from damaged cell membrane.
Using the MultiTox-Fluor Cytotoxicity Assay, the relative number of live cells was measured in the lymphoblastoid cell line with complete culture medium following compound treatment for 16 hours. […] AC50 values were determined from concentration-response data modeled with the standard Hill equation. […]

The nature of experiment [9]: Cell Viability - LYMP1-003 - Assay at 24 hr (AID 963). In a few lines: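 Human lymphoblastoid LYMP1-003 cells (2500/well) were rested 5 hr at 37 C, then exposed to compounds in complete medium for 24 hr at 37 C. Cellular ATP was quantified by CellTiter-Glo luminescence, and AC50 values came from Hill fits of concentration-response data.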
Experiment [10] is described as follows: Cell Viability - LYMP1-003 - Assay at 40 hr (AID 964). Also: series mostly up to about 92 µM; nearly all actives have a fitted effect of over 60% in size. In a few lines:
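Human lymphoblastoid LYMP1-003 cells, 2500/well in complete medium, rested 5 hr at 37 C, then exposed to compounds for 40 hr at 37 C. Viability read as intracellular ATP by CellTiter-Glo luminescence; AC50 from Hill fits of concentration-response data.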

SMILES strings stand for the structures. Results filed as inconclusive are left out. The source made the active and inactive calls. Calls follow the shape of the dose curve; as a rule, active = well fitted curve in the direction sought with a large enough effect; inconclusive = small, poorly fitted or top-dose-only effect, or another doubt; inactive = no such curve, though single readings can be large; an effect the other way counts as inactive or inconclusive.

With `Cc1cc2nc3c(=O)[nH]c(=O)nc-3n(CC(O)C(O)C(O)CO)c2cc1C` (centres undefined), the result in experiment [1] was inactive.

On to `O=C1C(CCC(O)c2ccc(F)cc2)C(c2ccc(O)cc2)N1c1ccc(F)cc1` (centres undefined), for which, in experiment [1], the result was inactive.

On to `COc1ccnc(CS(=O)c2nc3ccc(OC(F)F)cc3[nH]2)c1OC` (centres undefined), for which, in [1], the result was inactive.

Turning to `COc1ccc2ccc(=O)oc2c1CC=C(C)C`, the result in [1] was inactive.

Regarding `CC(NCCc1ccc(O)cc1)C(O)c1ccc(O)cc1` (centres undefined), the call in [1] was inactive.

As for `OC(c1cc(C(F)(F)F)nc2c(C(F)(F)F)cccc12)C1CCCCN1` (centres undefined), in [1], the compound was classed as inactive.

Take `NCC1CCC(C(=O)O)CC1` (centres undefined): the compound was classed as inactive in [1].

As to `C[C@@H]1C[C@H]2[C@@H]3CCC4=CC(=O)C=C[C@]4(C)[C@@]3(F)[C@@H](O)C[C@]2(C)[C@@]1(O)C(=O)CO`, the outcome in [2], in [3], in experiment [4], in experiment [5], in experiment [6] and in experiment [7] was inactive. For the same compound, the result in experiment [8], in experiment [9] and in experiment [10] was inactive.

For the compound `CCC(c1ccc(O)cc1)C(CC)c1ccc(O)cc1` (centres undefined), the compound was classed as inactive in experiment [1].

Consider `CS(=O)(=O)c1ccc(C2=C(c3ccccc3)C(=O)OC2)cc1`, for which the outcome in [1] was inactive.

Consider `CC1(C)OC2CC3C4CC(F)C5=CC(=O)C=CC5(C)C4C(O)CC3(C)[C@]2(C(=O)CO)O1` (some centres undefined), for which the call in experiment [1] was inactive.
